Tgondii IFNg: inhibitors of Toxoplasma gondii growth with IFN-gamma | actives 3.8% (n = 69,000) | Toxoplasma gondii growth in IFN-gamma-treated host cells; hits give low values | activity change, negative = inhibition, % (test concentration not listed) | AID 1259416; in the data active = activity change below about -70%, passing the limit was not always enough;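 also: host cells are HeLa cells infected with Toxoplasma gondii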
Numbers without * were called inactive; i = inactive; ! = repeats disagree. The entries come from a sample that favours hits as a whole.

SMILES	Tgondii IFNg
CN1C(C)(C)CC(Nc2nc(-c3ccccn3)nc3c2CCNC3)CC1(C)C	-4
O=C(c1cccc(C(F)(F)F)c1)N1CCN(S(=O)(=O)c2cc3c4c(c2)CCN4C(=O)CC3)CC1	25
CCOC(=O)c1nc(N(C)c2ccccc2C)c2ccccc2n1	-18
O=C(NCCc1c[nH]c2ccc(Cl)cc12)c1cc(-c2ccccn2)nc2ccccc12	-70
Cc1occc1C(=O)N1CCC2(CC1)NC(=O)CC2c1cccnc1 (centres undefined)	-2
Cc1cccc(-c2nnc(-c3nc(N4CCOCC4)c4ccccc4n3)o2)c1	i
Cc1ccc(C(=O)Nc2ccc(-c3nc(Cn4cc(C)cn4)c(C)o3)cc2)cc1	62
Cc1cccc(NC(=O)C(=O)NCCc2csc(-c3ccc(F)cc3)n2)c1	-38
COc1ccc(NC(=O)c2nnn(Cc3nc(-c4cccc(Cl)c4)oc3C)c2C)cc1	-110*
Cc1ccc2[nH]nc(C(=O)N3CCCC(N)CC3)c2c1 (centres undefined)	-40
O=C(NC1CCCC1)c1nc(Nc2ccc(F)cc2)c2ccccc2n1	-62
COc1ccc(-c2cc(-c3ccccc3)nc(N)c2C#N)cc1OC	19
CC(C)c1cc(C2CCCN2Cc2cccc(C(=O)Nc3cn(C)nn3)c2)no1 (centres undefined)	-16
CC[C@H](CC#N)OC(=O)N[C@@H](C)c1cccc(NC(=O)Nc2ccc(-c3cnco3)c(OC)c2)c1	-82*
O=c1[nH]c(CN2CCCC3(CCCCC3)C2)nc2c1C1(CCCCC1)Cc1ccccc1-2	-81*
CN1C(=O)C2(CCOCC2)c2cc(Nc3ncc(F)cn3)ccc21	1
Fc1cccc2c(OC3CCN(Cc4ccccc4)CC3)cc(C(F)(F)F)nc12	-94*
CC[C@@H]1C[C@H](C(F)(F)F)n2nc(C3CCN(C(=O)c4cc(C(C)C)on4)C3)cc2N1 (some centres undefined)	242
Cc1ccc(NC(=O)c2nc(Nc3ccccc3)c3ccccc3n2)cc1	-6
Cc1cccc(-c2nc(Cn3nnc(C(=O)NCc4ccc(C(F)(F)F)cc4)c3C)c(C)o2)c1	8
CN(Cc1cc(-c2ccncc2)no1)Cc1ccc(Cl)cc1F	-90*
CC(C)c1ccc(NS(=O)(=O)c2cc3c4c(c2)CCN4C(=O)CC3)cc1	-77*
c1cc(-c2ccc(Cn3ccnc3)cn2)n2nccc2c1	6
O=[N+]([O-])c1cc(/C=N/n2cnnc2)ccc1N1CCCC1	-90*
COc1ccc(CNC(=O)c2c(O)c3cccnc3[nH]c2=O)cc1OC	117
SMILES	Tgondii IFNg
Cc1ccc2[nH]c(C(=O)NCc3cccnc3)c(NC(=O)c3ccc(Cl)cc3)c2c1	-16
CCCNC(=O)c1nc(Nc2ccc(F)cc2)c2ccccc2n1	-33
O=C(NCCNC(=O)C1CC2(CCNCC2)CN1)c1ccc(F)cc1 (centres undefined)	1
Cc1cc(C)n(Cc2nc(-c3ccc(NC(=O)c4cccc(N(C)C)c4)cc3)oc2C)n1	-56
CC(C)COC(=O)c1nc(Cl)c(Cl)c(N)c1Cl	-96*
CC(C)C(=O)N1Cc2ccccc2C2(CCN(Cc3cnn(C)c3)CC2)C1	-7
Cc1nn(Cc2nc(-c3ccc(NC(=O)c4ccc(N(C)C)cc4)cc3)oc2C)c(C)c1C	37
COCCN1C[C@@H]2CN(S(=O)(=O)Cc3ccccc3)C[C@H]2C1=O	10
O=C1NCC(c2ccccc2)Oc2ccccc21 (centres undefined)	-27
CCN1CCCC1CNC(=O)c1ccc2c(c1)[nH]c(=O)n2Cc1ccc(OC)cc1 (centres undefined)	-30
CCCN1C(=O)CCc2cc(C(=O)N3CCOCC3)ccc21	-14
CC(=O)Nc1ccc(-c2nc(Cn3cc(C)cn3)c(C)o2)cc1	64
COc1ccc(C(=O)NCCc2csc(-c3cccc(F)c3)n2)c(OC)c1	-81*
C#C[C@]1(O)CC[C@@H]2C3[C@H](C)CC4=C(CCC(=O)C4)[C@H]3CC[C@@]21C (some centres undefined)	3
COc1ccc(-c2nc3c(s2)CN(C(=O)Nc2ccc(OC)cc2OC)CC3)cc1	-18
CCS(=O)(=O)N1CCC2(CC(=O)N(c3cnn(C)c3)C2)C1 (centres undefined)	5
CCC1CCCCN1C(=O)c1cnn(-c2nccc(-c3cc(C)sc3C)n2)c1COC (centres undefined)	11
Cn1ccnc1CN(C(=O)c1c(O)cccc1O)C1CC1	5
COC[C@H](C)n1cnc(-c2ccccc2)c1-c1cc2c(cc1OC)OCO2	-26
CCN1c2cc(C)ccc2-n2cccc2C12CCN(C(=O)Nc1ccc(C)c(Cl)c1)CC2	5
Cn1cc(N)cc1C(=O)N1CCC(c2cc(Cc3ccccc3)[nH]n2)CC1	-9
CCCSc1ncc(CN2CCCC2c2ccccn2)cn1 (centres undefined)	-5
Fc1cccc(NC2COC3(CCN(Cc4ccsc4)C3)C2)c1 (centres undefined)	66
O=C1C[C@H]2CC[C@@H](CN1)N2C(=O)c1ccc2ncsc2c1	-18
Cc1ccc(C(=O)NCCc2csc(-c3ccc(F)cc3)n2)cc1	-65
SMILES	Tgondii IFNg
Cc1ccccc1-c1ccc(C2[C@@H]3CN(S(=O)(=O)Cc4ccccc4)C[C@H]2N3)cc1 (some centres undefined)	-77*
CCc1c(C)sc2c1CCN(Cc1nc(-c3cccc(OC)c3OC)oc1C)C2c1ccccc1 (centres undefined)	-39
OC[C@H]1O[C@@H](n2cnc3c(NCc4ccco4)ncnc32)[C@H](O)[C@@H]1O	-83*
O=C(Nc1ccc(Oc2c(F)c(F)c(F)c(F)c2F)cc1)OC1CCN2Cc3ccccc3N=C12 (centres undefined)	-99*
COCC(NC(=O)c1cc(NC(C)=O)ccc1Cl)c1ccnn1C (centres undefined)	-42
Cn1c(SCc2nc(N)nc(N3CCCc4ccccc43)n2)nnc1-c1ccccc1	-21
COC(=O)[C@H]1[C@H]2C[C@@H]3c4[nH]c5ccccc5c4CCN3C[C@H]2C[C@@H](OC(=O)c2cc(OC)c(OC)c(OC)c2)[C@@H]1OC	-13
CCC(=O)N1CC[C@H](OCc2csc(C)n2)[C@@H](Cc2ccccc2)C1	-9
Cc1cccc(NC(=O)N2CCC(c3nc(C(=O)N(C)C)c(C)o3)CC2)c1C	-13
COc1cc(CCc2cc(NC(=O)c3ccc(N4C[C@@H](C)N[C@@H](C)C4)cc3)n[nH]2)cc(OC)c1	-74*
COCC1CCC2(CCN(C(=O)c3cnn(C)c3)CC2)N1CC1CC1 (centres undefined)	-2
COc1ccc([C@H]2CC=CC[C@@H](C)Oc3ccccc3C(=O)N(C)[C@H](Cc3ccccc3)C(=O)N2)c(OC)c1 (mixture of isomers)	-79*
CN(c1cncc(C(=O)N2CCN(c3cccc(Cl)c3)CC2)c1)S(=O)(=O)c1ccccc1	-15
CC(C)(C)C1CCc2[nH]nc(C(=O)Nc3ccccc3OCc3ccccn3)c2C1 (centres undefined)	-79*
COc1ccc(CN(Cc2cc3c(cc2C)n(C)c(=O)n3C)C2CCN(C)CC2)cc1	13
COc1cccc(-n2c(=O)c(C(=O)Nc3cc(F)ccc3C)c(O)c3cccnc32)c1	231
Cc1ccc(CNC(=O)Nc2ccc(-c3nc(-c4ccc(C)cc4C)co3)cc2)cc1	17
Cc1cc(C)cc(Nc2nc(-c3nnc(-c4ccccc4)o3)nc3ccccc23)c1	42
O=C(c1ccccc1)c1c(Cl)cc(C(F)(F)F)cc1Cl	-3
CC(C)(C)c1csc(NC(=O)Nc2ccc(Cl)cc2)n1	-103*
C=CCC(=O)N(CC)CCOc1cccc(C)c1	24
CCNc1ccnc(-c2cccc3[nH]ccc23)n1	36
CCCCCCCCNS(=O)(=O)c1ccc(N2C(=O)c3ccccc3C2=O)cc1	-66
C[C@@H]1CN([C@@H](C)CO)S(=O)(=O)c2ccc(-c3ccc(F)cc3)cc2O[C@@H]1CN(C)Cc1ccccc1C(=O)O	214
Cn1ncc2c(NCc3cnn4ccccc34)nc(-c3cccnc3)nc21	-34
O=C1NCN(c2ccccc2)C12CCN(CCCC(c1ccc(F)cc1)c1ccc(F)cc1)CC2	-81*
Cc1ccc(N2CC(NC(=O)c3cc4n(n3)CCCN(C)C4)CC2=O)cc1 (centres undefined)	-3
Cc1ccc(C)c(OCCN(C)Cc2cc3ccccc3n(C)c2=O)c1	83
Cc1cc(C(=O)N2CC[C@H]3CN(CC(C)C)S(=O)(=O)[C@@H]3CC2)no1	23
CCc1cn[nH]c1C1CCCN(C(=O)c2n[nH]c3ccc(C)cc23)C1 (centres undefined)	32
